Screening results from PubChem BioAssay.
An excerpt weighted towards active compounds, which were near 1.6% of everything screened.
KCNQ2 pot = potentiators of rat KCNQ2 potassium channel; O88943; 310,000 tested, 0.54% active; B-score at 10 µM; CHO-K1 KCNQ2, FluxOR thallium flux fluorescence; hits give high values;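 active = fluorescence ratio B-score at least 3 SD of library B-scores, with initial fluorescence B-score within 3 of them, cut at about 5.3 in these data; same plate scores as AID 2156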;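 note: B-score of peak minus minimum over baseline fluorescence ratio after K+ and Tl+ stimulus; positive B-score means potentiation of KCNQ2 with more thallium influx and brighter signal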
Target sequence (O88943 whole entry, looked up): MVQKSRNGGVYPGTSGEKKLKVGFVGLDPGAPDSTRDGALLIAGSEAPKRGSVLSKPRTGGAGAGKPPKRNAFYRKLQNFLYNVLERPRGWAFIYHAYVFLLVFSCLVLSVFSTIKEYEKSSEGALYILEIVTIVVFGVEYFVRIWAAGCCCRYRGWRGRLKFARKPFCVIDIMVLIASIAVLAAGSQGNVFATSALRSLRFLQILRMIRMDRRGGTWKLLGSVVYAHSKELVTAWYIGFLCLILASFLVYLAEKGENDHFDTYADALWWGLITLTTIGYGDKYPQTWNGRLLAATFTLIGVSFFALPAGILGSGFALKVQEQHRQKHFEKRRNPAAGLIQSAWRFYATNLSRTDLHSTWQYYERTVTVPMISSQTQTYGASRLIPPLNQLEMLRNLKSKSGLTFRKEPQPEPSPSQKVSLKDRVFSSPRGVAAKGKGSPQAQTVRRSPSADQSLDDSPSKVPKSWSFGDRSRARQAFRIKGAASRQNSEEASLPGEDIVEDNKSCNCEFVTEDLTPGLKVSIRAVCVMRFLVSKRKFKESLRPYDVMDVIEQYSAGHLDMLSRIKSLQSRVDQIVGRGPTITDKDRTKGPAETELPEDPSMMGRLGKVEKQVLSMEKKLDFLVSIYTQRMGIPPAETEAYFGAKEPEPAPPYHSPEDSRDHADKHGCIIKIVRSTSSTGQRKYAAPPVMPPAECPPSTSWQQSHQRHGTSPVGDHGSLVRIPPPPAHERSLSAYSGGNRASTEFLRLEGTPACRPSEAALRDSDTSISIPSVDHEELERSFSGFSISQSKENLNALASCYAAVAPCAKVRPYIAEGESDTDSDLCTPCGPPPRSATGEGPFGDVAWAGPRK
KCNQ2 inh = KCNQ2 (rat) channel inhibition; CHO-K1 KCNQ2, FluxOR thallium flux, 20 min; hits give low values; AID 2156; B-score at 10 µM; 310,000 tested, 1.1% active; O88943;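 active = fluorescence ratio B-score at most minus 3 library SDs, with starting brightness B-score within 2 library SDs, cut at about -5.5 in these data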
Starred values were filed as active, the others as inactive; i = inactive; . = no result given.

SMILES	KCNQ2 pot	KCNQ2 inh
O=C(Cn1ncc2c3ccccc3n(Cc3ccccc3F)c2c1=O)N1CCC2(CC1)OCCO2	16*	i
COc1cc(CC(C)N)c(OC)cc1I (centres undefined)	0.68	i
CCc1c(C)nc(N)nc1N1N=C1SCC(=O)OC	9.6*	i
COc1cc(C)c(-c2nc(CN3C[C@@H]4C[C@@H](C3)c3cccc(=O)n3C4)c(C)o2)cc1C	-5.8	-5.8*
Cc1ccc(-n2c(/C=C/c3ccc4c(c3)OCO4)nc3ccccc3c2=O)cc1	-5.7	-5.7*
CSc1ccc(CN2CCN(Cc3ccccc3Cl)CC2)cc1	-6.6	-6.6*
COC(=O)C1=C(c2cccc(OC)c2OC)C[C@@H]2CC[C@H]1N2C(=O)NCc1cccc2ccccc12	-6.8	-6.8*
Cc1ccc(S(=O)(=O)N(C)C/N=C(\N)N[N+](=O)[O-])cc1	0.1	i
Cc1c(C(=O)C(=O)N2CCC3(CC2)OCCO3)c2ccccc2n1C	0.82	i
CN(CC(=O)Nc1ccccc1-c1ccccc1)C1CCCCC1	-6.4	-6.4*
O=c1c2ccccc2nc(CNCc2ccco2)n1-c1ccc(F)cc1	.	i
O=C1NC(=O)N(c2ccc(Cl)cc2)C(=O)/C1=C/c1coc2ccc(O)cc2c1=O	.	i
CCN(CC)C(=O)c1ccc2c(c1)C1C=CCC1C(C(=O)O)N2 (centres undefined)	.	i
O=C1Nc2cc(C(=O)N3CCC4(CC3)OCCO4)ccc2NC1CSCc1cccc(F)c1 (centres undefined)	.	i
C=CCn1c(O)c(/C=N/N2CCCCC2)c(=O)[nH]c1=O	0.12	i
Clc1cnc(Oc2ccc(Oc3ncc(Cl)cc3Cl)cc2)c(Cl)c1	-5.6	-5.6*
CCOc1cc2c(cc1OCC)-n1cccc1C(c1ccccc1OC)NC2 (centres undefined)	.	i
FC(F)(F)c1cccc(C2NCc3ccccc3-n3cccc32)c1 (centres undefined)	.	i
O=P(NC(c1ccccc1)c1ccccc1)(Oc1ccccc1)Oc1ccccc1	-5.9	-5.9*
CN1C(=O)NC(=O)[C@]2(Cc3ccccc3N3CCN(c4ccccc4)CC32)C1=O (some centres undefined)	.	i
Cc1ccc(Cn2ccccc2=N)cc1	1.2	i
CCOc1ccc(-c2cc(C)[n+](CCO)c(-c3ccc(OCC)cc3)c2)cc1	0.49	i
Cc1nc2ccccc2c(=O)n1-c1cc([N+](=O)[O-])cc([N+](=O)[O-])c1	0.08	i
Cc1ccc(/C=C2/Sc3ccc(C(=O)N4CCC5(CC4)OCCO5)cc3NC2=O)cc1	0.55	i
COc1ccc(CCNCc2ccc(C)s2)cc1OC	1.4	i
SMILES	KCNQ2 pot	KCNQ2 inh
CC(=O)Nc1ccccc1C(=O)OCc1cccc(F)c1	.	i
O=C(c1ccc2c3c(cccc13)CC2)C1CCCN(CC2CC2)C1 (centres undefined)	0.24	i
COC(=O)[C@@H](N)CCCN=C(N)N[N+](=O)[O-]	-6.4	-6.4*
CCOC(=O)C1(c2ccccc2)CCN(CCC(C#N)(c2ccccc2)c2ccccc2)CC1	-6.8	-6.8*
O=C1/C(=C/c2cc3c(cc2Cl)OCO3)N2CCC1CC2	.	i
CC1(C)CN(S(=O)(=O)OCC(Cl)(Cl)Cl)C(=O)N1	0.74	i
C=C(C)[C@@]12OC3(c4ccccc4)O[C@@H]1C1[C@@H]4O[C@]4(CO)[C@@H](O)[C@]4(O)C(=O)C(C)=C[C@H]4[C@@]1(O3)[C@H](C)[C@H]2OC(=O)/C=C/C=C/c1ccccc1 (some centres undefined)	.	i
Fc1ccc(C(OCCN2CCCC2)c2ccc(F)cc2)cc1	2.5	i
c1ccc(-c2ccc(-c3n(-c4ccccn4)c4ccccc4[n+]3-c3ccccn3)cc2)cc1	-7.7	-7.7*
O=C1CCCN1CC#CCN1CCCC1	.	i
CCOC(=O)c1c(NC(=O)C(c2ccccc2)c2ccccc2)sc2c1C1CCN2CC1	-7.2	-7.2*
CCCc1nc2ccc(Br)cc2c(=O)n1-c1ccc([N+](=O)[O-])c(C(F)(F)F)c1	-6	-6*
CCOc1ccccc1CN1CCCC(C(=O)c2cc(F)ccc2F)C1 (centres undefined)	.	i
COC(=O)C1=C(c2cccc(OC)c2OC)C[C@@H]2CC[C@H]1N2C(=O)NCc1ccccc1	.	i
N#Cc1ccccc1Cn1cc(C(=O)c2cccs2)c2ccccc21	.	i
Cc1c(N=Nc2c(O)n(C)c(=O)n(C)c2=O)c(=O)n(-c2ccccc2)n1C	.	i
CC(C)(C#CC(=O)O)OOC(c1ccccc1)(c1ccccc1)c1ccccc1	-11	-11*
Oc1c(Cl)c(Cl)c(Cl)c(Cl)c1Cl	2.4	i
CCOc1ccc(-c2cc(C)[n+](CCc3ccc(OC)c(OC)c3)c(-c3ccc(OCC)cc3)c2)cc1	-5.8	-5.8*
O=C1NC(=O)C2(Cc3ccccc3N3CCCC32)C(=O)N1Cc1ccccc1 (centres undefined)	.	i
CC[n+]1c(/C=C/C=C/c2ccc(N(C)C)cc2)sc2ccccc21	-7.9	-7.9*
Cc1nc2ccccc2c(=O)n1-c1ccccc1[N+](=O)[O-]	1.1	i
Clc1ccc(COC(Cn2ccnc2)c2ccc(Cl)cc2Cl)cc1 (centres undefined)	-8.3	-8.3*
